The source of these data is PubChem BioAssay AID743446 (Broad Institute, 2014).

Entries with a potency or affinity are not part of this list. Values without a mark were called inactive. The rule behind the calls is not given here.

The nature of this experiment: viability loss in HEK293 cells – cell-based, plate reader, cherry-picked samples, cytotoxicity control, dose response (AID 743446). The settings on record: stronger effect = lower value; at 26 µM unless noted.
Regarding `COc1ccc(C(=O)Nc2ccc3ccccc3c2)cc1`, the max activity was 26.8% [at 0.8 µM].

For the compound `O=C(CCc1nnc(CCCCc2ccccc2)o1)N1CCCC(O)C1` (centres undefined), the max activity was -17.7% [at 0.1 µM]. In the case of `OC1CCC(Nc2ccn3nc(-c4cccc(OCc5ccccc5)c4)cc3n2)CC1` (centres undefined) it was -14.9% [at 12 µM]; in that of `Cc1ccc(S(=O)(=O)N2CCCCC2)cc1NC(=O)c1ccc2c(=O)n3c(nc2c1)CCCCC3`, 45.8% [at 6 µM]. Turning to `Cc1ccc(-c2cc(C(=O)N(C)Cc3cnn(C)c3C)c3cc(Br)ccc3n2)cc1`, the max activity is -9.48%.

As for `COc1ccc(S(=O)(=O)Nc2ccc3c(c2)C(=O)N([C@H](C)CO)C[C@H](C)[C@H](CN(C)S(=O)(=O)c2ccc(F)cc2)OCCCC[C@@H](C)O3)cc1`, the max activity is -23.7% [at 12 µM].

For `COc1ccc(C(=O)CN2C(=O)c3ccccc3S2(=O)=O)cc1`, the max activity is -13.3% [at 0.05 µM]. `Cc1ccc(S(=O)(=O)N(C)C[C@H]2Oc3c(cccc3N(C)C)C(=O)N([C@@H](C)CO)C[C@@H]2C)cc1`: the max activity was 10.6% [at 6 µM].

Take `CCCNC(=O)N1[C@H](C#N)[C@H](c2ccc(C#Cc3ccc(F)cc3)cc2)[C@H]1CO`: the max activity is -37%.

For `C[C@H](CO)N1C[C@H](C)[C@H](CN(C)S(=O)(=O)c2ccc(C(F)(F)F)cc2)OCc2ccccc2-c2c(n(C)c3ccccc23)C1=O`, the max activity was -10.7% [at 1.6 µM]. Regarding `c1ccc(-n2nnc3c(N4CCOCC4)ncnc32)cc1`, the max activity is 32.3% [at 0.8 µM]. Consider `Cc1ccc(NC(=O)c2cnn(-c3ccccc3)c2C)cc1C`, for which the max activity was 11.5% [at 0.05 µM]. In the case of `O=C(CN1C(=O)c2ccccc2S1(=O)=O)c1ccccc1Cl` it was 32.4%. Consider `COCCn1c(C)cc(C(=O)CSc2nnnn2C2CCCC2)c1C`, for which the max activity was 21%. Take `Cc1csc(NC(=O)c2ccc(OCC3CCCO3)cc2)n1` (centres undefined): the max activity is 28.1% [at 3 µM]. The value for `COc1ccc(C(=O)Nc2ccc3ncccc3c2)cc1` was -20.3%; that for `C[C@H](CO)N1C[C@H](C)[C@H](CN(C)C(=O)Cc2ccccc2)OCCCC[C@H](C)Oc2ccc(NC(=O)Nc3ccc(C(F)(F)F)cc3)cc2C1=O` was 12.5% [at 3 µM]. Consider `O=C(O)c1cccc(COc2ccc(CO)cc2Cl)c1`, for which the max activity was 13.3% [at 6 µM]. The value for `C[C@H](CO)N1C[C@H](C)[C@H](CN(C)C(=O)Nc2ccccc2)OCCCC[C@H](C)Oc2ccc(NC(=O)NC3CCCCC3)cc2C1=O` was 6.41%; that for `O=C(O)c1c2c(nc3ccccc13)/C(=C/c1ccc(O)cc1)CC2` was 22.6%. `COc1cccc(-c2cc(C(=O)Nc3cccc(O)c3)no2)c1`: the max activity is -7.14%. For `Cc1ccc(S(=O)(=O)N(C)C[C@H]2Oc3cc(Br)ccc3S(=O)(=O)N([C@H](C)CO)C[C@H]2C)cc1`, the max activity was 10.1% [at 1.6 µM]. The value for `C=CCNc1nc(-c2cc3ccccc3o2)cs1` was -11.4% [at 0.8 µM]. The value for `CCN(C(=O)COC(=O)C12CC3CC(CC(O)(C3)C1)C2)c1c(N)n(Cc2ccccc2)c(=O)[nH]c1=O` was 34% [at 0.1 µM]. As to `COc1ccc(NC(=O)N(C)C[C@@H]2OCCCC[C@H](C)Oc3ccc(NC(=O)C4CCCCC4)cc3C(=O)N([C@H](C)CO)C[C@@H]2C)cc1`, the max activity is 11.8%. In the case of `C[C@H](CO)N1C[C@H](C)[C@H](CN(C)C(=O)CN2CCOCC2)Oc2ncc(C#CCN(C)C)cc2C1=O` it was 18.5% [at 0.42 µM]; in that of `COc1ccc(-c2cc(C(=O)N3CCOCC3)no2)cc1`, -14.8%.

Regarding `C[C@H](CO)N1C[C@H](C)[C@H](CN(C)C(=O)Nc2ccc(F)cc2)OCCCC[C@H](C)Oc2ccc(NC(=O)Nc3ccc(F)cc3)cc2C1=O`, the max activity is 17% [at 1.5 µM]. In the case of `O=c1c2c(nc3cc(-c4ccc(F)cc4)[nH]n13)CCCC2` it was -12.8%; in that of `Cc1cc(C(=O)COC(=O)c2ccccc2O)c(C)n1CC1CCCO1` (centres undefined), -7.06% [at 6 µM].

For the compound `C=CCNC(=O)c1c(Cl)nc(C)c([N+](=O)[O-])c1C`, the max activity is 11.7% [at 0.1 µM]. In the case of `CO[C@@H]1CN(C)C(=O)c2cc(NC(C)=O)ccc2OC[C@@H](C)N(Cc2ccc(F)cc2)C[C@@H]1C` it was 59.8% [at 0.05 µM]. The value for `CC(C)Nc1ncnc2c1cnn2-c1ccc(Cl)cc1` was 60.9%. In the case of `Cc1ccccc1N=CC1=C(O)c2ccccc2C1=O` it was 12.1% [at 0.05 µM]. For the compound `C[C@H]1CCCCO[C@@H](CN(C)C(=O)Nc2ccccc2)[C@@H](C)CN([C@@H](C)CO)C(=O)c2cc(NC(=O)NC3CCCCC3)ccc2O1`, the max activity was 12.4% [at 0.05 µM]. `O=C(C[C@@H]1C[C@H]2c3cc(NC(=O)c4ccc5c(c4)OCO5)ccc3O[C@H]2[C@@H](CO)O1)NCc1ccc(Oc2ccccc2)cc1`: the max activity was -15.7% [at 0.05 µM]. In the case of `Cc1cc(C(=O)Nc2ccc(N3CCCCC3)cc2)no1`, the max activity was 16% [at 0.195 µM]. The value for `CC(=O)N1CCCCN2[C@H](CO)[C@H](c3ccc(-c4cccc(C)c4)cc3)[C@@H]2C1` was 30.5% [at 1.6 µM]; that for `CC(=O)c1c(C)[nH]c(C(=O)CN2C(=O)NC(C)(c3ccc(C)cc3)C2=O)c1C` (centres undefined) was 39.5%.
